# Test results taken from the supplement of paper PMC12024424.
# Where a name gives a salt, the structure may show the parent alone.
# How the values were obtained:
# [1] = system: Staphylococcus aureus Sa2 (MRSA, cystic fibrosis isolate); assay: growth reduction vs untreated control (OD550); higher = stronger antibacterial activity; conditions: 0.1 mM; 24 h
# Protocol: (§1)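 Single-dose screen of the MedChem Express Drug Repurposing Library (0.1 mM, 1% DMSO) against planktonic MRSA S. aureus Sa2 (CF isolate) in TSB in 96-well plates, 37 °C aerobic, 24 h. Assays were run in triplicate and repeated twice.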
# [2] = system: Staphylococcus aureus Sa2 (MRSA, cystic fibrosis isolate); assay: growth reduction vs untreated control (viable cell count); higher = stronger antibacterial activity; extreme values may be limits of the assay; conditions: 0.1 mM; 24 h
# Protocol: as §1
structure (smiles),measurement,setting,value
O=C(Nc1ccc(F)cc1)c1cnc(SCc2cc(OC(F)(F)F)ccc2B(O)O)nc1,growth reduction,[1],100%
same,growth reduction,[2],100%
CC(=O)O[C@]1(C(C)=O)CC[C@H]2[C@@H]3C=C(C)C4=CC(=O)CC[C@]4(C)[C@H]3CC[C@@]21C [Megestrol acetate],growth reduction,[1],100%
same,growth reduction,[2],91%
c1cn2cc(-c3ccc4cn[nH]c4c3)nc(Nc3ccc(N4CCOCC4)cc3)c2n1 [Entospletinib],growth reduction,[1],100%
same,growth reduction,[2],96%
NC(=O)C1=C(O)[C@@]2(O)C(=O)C3=C(O)c4c(O)cccc4C[C@H]3C[C@H]2CC1=O [Incyclinide],growth reduction,[1],100%
same,growth reduction,[2],100%
O=C(O)c1ccc2nc(-c3cc(Cl)cc(Cl)c3)oc2c1 [Tafamidis],growth reduction,[1],99.5%
same,growth reduction,[2],100%
C=CC(N)CCC(=O)O (stereo unspecified) [Vigabatrin (hydrochloride)],growth reduction,[1],100%
same,growth reduction,[2],100%
CN1C(C(=O)Nc2ccccn2)=C(O)c2sc(Cl)cc2S1(=O)=O [Lornoxicam],growth reduction,[1],97.2%
same,growth reduction,[2],98%
C[C@@H](NCCCc1cccc(C(F)(F)F)c1)c1cccc2ccccc12 [Cinacalcet (hydrochloride)],growth reduction,[1],100%
same,growth reduction,[2],100%
Nc1ccc(S(=O)(=O)Nc2cnc3c(Cl)cccc3n2)cc1 [Chloroquinoxaline sulfonamide],growth reduction,[1],91.6%
same,growth reduction,[2],99%
O=C(NC[C@H]1CN(c2ccc(N3CCOCC3=O)cc2)C(=O)O1)c1ccc(Cl)s1 [Rivaroxaban],growth reduction,[1],100%
same,growth reduction,[2],100%
C=CC(=O)N1CC[C@@H](Oc2nc(Nc3ccc(N4CCC(N5CCN(C)CC5)CC4)cc3)c(C(N)=O)nc2CC)C1 [Naquotinib (mesylate)],growth reduction,[1],99.6%
same,growth reduction,[2],100%
C=CC[C@@H]1/C=C(\C)C[C@H](C)C[C@H](OC)[C@H]2O[C@@](O)(C(=O)C(=O)N3CCCC[C@H]3C(=O)O[C@H](/C(C)=C/[C@@H]3CC[C@@H](O)[C@H](OC)C3)[C@H](C)[C@@H](O)CC1=O)[C@H](C)C[C@@H]2OC [Tacrolimus (monohydrate)],growth reduction,[1],100%
same,growth reduction,[2],100%
COc1ccc(NS(=O)(=O)c2c(F)c(F)c(F)c(F)c2F)cc1F [Batabulin],growth reduction,[1],95.5%
same,growth reduction,[2],98%
CCCCc1oc2ccc(NS(C)(=O)=O)cc2c1C(=O)c1ccc(OCCCN(CCCC)CCCC)cc1 [Dronedarone],growth reduction,[1],96.5%
same,growth reduction,[2],100%
CCOC(=O)[C@H](CCc1ccccc1)N[C@@H](C)C(=O)N1[C@H](C(=O)O)C[C@@H]2CCC[C@@H]21 [Ramipril],growth reduction,[1],92.1%
same,growth reduction,[2],92%
O=C(O)Cc1ccccc1Nc1c(Cl)cccc1Cl [Diclofenac (diethylamine)],growth reduction,[1],100%
same,growth reduction,[2],100%
Cc1cc(-c2nc(CN3CCNCC3)no2)cc2c1C(=O)N(Cc1ccc(OC(F)(F)F)cc1)C2,growth reduction,[1],100%
same,growth reduction,[2],100%
CCCCCCCCCCCCN1CCCCCC1=O [Laurocapram],growth reduction,[1],100%
same,growth reduction,[2],100%
O=C(NS(=O)(=O)c1ccc(Br)s1)c1ccc(Cl)cc1Cl [Tasisulam],growth reduction,[1],100%
same,growth reduction,[2],100%
COc1c(-c2ccc3cc(NS(C)(=O)=O)ccc3c2)cc(-n2ccc(=O)[nH]c2=O)cc1C(C)(C)C [Dasabuvir],growth reduction,[1],91.1%
same,growth reduction,[2],93%
O=C(O)c1ccc(-n2nc(-c3ccccc3O)nc2-c2ccccc2O)cc1 [Deferasirox],growth reduction,[1],96.2%
same,growth reduction,[2],99%
Cc1ccc(NC(=O)C2(c3ccc4c(c3)OC(F)(F)O4)CC2)nc1-c1cccc(C(=O)O)c1 [Lumacaftor],growth reduction,[1],92.9%
same,growth reduction,[2],96%
C[C@H]1Cc2c([nH]c3cc(Cl)c(F)cc23)[C@@]2(N1)C(=O)Nc1ccc(Cl)cc12 [Cipargamin],growth reduction,[1],100%
same,growth reduction,[2],100%
C[C@H](CCC(=O)O)[C@H]1CC[C@H]2[C@@H]3CC[C@@H]4C[C@H](O)CC[C@]4(C)[C@H]3C[C@H](O)[C@]12C [Deoxycholic acid],growth reduction,[1],98.3%
same,growth reduction,[2],100%
CC(C)(C)OC(=O)N[C@H]1CCCCC/C=C\[C@@H]2C[C@@]2(C(=O)NS(=O)(=O)C2CC2)NC(=O)[C@@H]2C[C@@H](OC(=O)N3Cc4cccc(F)c4C3)CN2C1=O [Danoprevir],growth reduction,[1],99.9%
same,growth reduction,[2],100%
Clc1ccc(CSC(Cn2ccnc2)c2ccc(Cl)cc2Cl)cc1 (stereo unspecified) [Sulconazole (nitrate)],growth reduction,[1],93.4%
same,growth reduction,[2],100%
Cc1ccc(-n2[nH]c(C)c(N=Nc3cccc(-c4cccc(C(=O)O)c4)c3O)c2=O)cc1C [Eltrombopag (Olamine)],growth reduction,[1],95.9%
same,growth reduction,[2],100%
Cc1nc2sccn2c(=O)c1CCN1CCC(=C(c2ccc(F)cc2)c2ccc(F)cc2)CC1 [Ritanserin],growth reduction,[1],97.5%
same,growth reduction,[2],100%
